Compounds with a hit are over-represented: about 10% of the library has one in this group of screens.
BAZ2B inh: inhibitors of human BAZ2B bromodomain; Potency, µM (series often up to 114 µM), without a hit: top-dose activity change, negative = inhibition, hits mostly inhibitors; 360,000 compounds, 4.4% hits; AlphaScreen BAZ2B-H3K14Ac peptide displacement; also: % is scaled to controls: 0 for no effect and ±100 for the full control effect; nearly all actives have a fitted effect of over 60% in size
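AlphaScreen displacement: compounds (up to 110uM) incubated 30 min at room temperature with a preformed 50 nM BAZ2B/50 nM biotinylated H3K14Ac peptide complex in PBS pH 7.4 with Tween-20. Donor and acceptor beads at 10 ug/mL final added, 20 min light-protected before reading.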
GLS inhibitor: inhibitors of human glutaminase (GLS); Potency, µM (titrated, usually from 45.5 µM), for inactives: top-dose activity change, negative = inhibition, usual class: inhibitors; 410,000 compounds, 0.21% hits; GLS enzymatic activity, qHTS titration; O94925; also: % is scaled to controls: 0 for no effect and ±100 for the full control effect
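Read-out is an Amplex red fluorescence increase coupled through glutamate oxidase and HRP, measured before and after 30 min room-temperature incubation. hKGA is in 45 mM KH2PO4 (pH 8.2) with 0.02% Tween-20; glutamine added as 1mM solution.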
G9a block: G9a (human) methyltransferase inhibition; AID 504332; Q96KQ7; G9a H3K9 monomethylation, AlphaScreen, 2 h; Potency, µM (titrated, usually from 102 µM), for inactives: at the top dose activity, negative = inhibition, hits mostly inhibitors; 350,000 compounds, 8.8% hits; also: % is scaled to controls: 0 for no effect and ±100 for the full control effect; nearly all actives have a fitted effect of over 75% in size
Target sequence (Q96KQ7 913-1193 limits assumed): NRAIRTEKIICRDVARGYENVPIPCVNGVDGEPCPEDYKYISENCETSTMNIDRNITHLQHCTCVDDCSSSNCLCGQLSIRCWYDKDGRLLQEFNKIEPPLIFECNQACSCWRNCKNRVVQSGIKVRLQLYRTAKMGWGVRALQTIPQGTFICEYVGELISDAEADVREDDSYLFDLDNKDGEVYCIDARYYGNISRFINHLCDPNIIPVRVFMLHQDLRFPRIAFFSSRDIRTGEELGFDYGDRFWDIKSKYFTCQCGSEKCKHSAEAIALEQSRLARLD
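Readings reflect AlphaScreen signal from monomethyl-H3K9 antibody detection. HMT at 20 nM; substrate b-H3K9 500 nM; cofactor SAM 20 uM; 2 h RT reaction; compounds tested as titrations in qHTS with 15 min preincubation.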
L3MBTL1 inh: blocks human L3MBTL1; Q9Y468; 230,000 compounds, 0.66% hits; Potency, µM (top dose mostly 57.1 µM), for inactives: at the highest dose activity, negative = inhibition, most hits filed as inhibitors; AlphaScreen L3MBTL1–H3K9me1 peptide binding; AID 485360; also: % is scaled to controls: 0 for no effect and ±100 for the full control effect; nearly all actives have a fitted effect of over 60% in size
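L3MBTL1 (50 nM) pre-complexed 30 min with biotinylated H3(1-15)K9me1 peptide (75 nM), then compounds added for 30 min at room temperature; AlphaScreen streptavidin donor/nickel chelate acceptor beads (10 ug/mL final) read after 30 min dark incubation.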
JMJD2A Tudor inh: blocks the human JMJD2A Tudor domain | O75164 | AlphaScreen JMJD2A-Tudor / H3K4me3 peptide binding | Potency, µM (doses to about 114 µM), for inactives: top-dose activity change, negative = inhibition, hits mostly inhibitors | 390,000 compounds, 4.4% hits | AID 504339; also: % is scaled to controls: 0 for no effect and ±100 for the full control effect; nearly all actives have a fitted effect of over 50% in size
HP1b chromo inh: blocks HP1-beta chromodomain binding to methylated histone tails | P83916 | AlphaScreen HP1-beta / biotin-H3K9me3 peptide binding | Potency, µM (series often up to 114 µM), inactives show top-dose activity change, negative = inhibition, most hits filed as inhibitors | 390,000 compounds, 0.56% hits; also: nearly all actives have a fitted effect of over 70% in size
Target sequence (P83916 whole entry, looked up): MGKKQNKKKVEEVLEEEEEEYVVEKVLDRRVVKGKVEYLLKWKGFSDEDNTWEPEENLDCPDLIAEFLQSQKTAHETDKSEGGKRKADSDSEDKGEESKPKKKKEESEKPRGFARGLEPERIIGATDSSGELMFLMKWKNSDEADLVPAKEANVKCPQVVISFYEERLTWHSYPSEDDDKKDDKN
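AlphaScreen: HP1-beta (50 nM) preformed 30 min with biotin-H3(1-18)K9me3 peptide (50 nM) in PBS pH 7.4, 0.01% Tween-20. Compound added for 30 min at RT, then streptavidin donor/nickel chelate acceptor beads (10 ug/mL) for 30 min.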
* = called active by the depositor; u = inconclusive; x = no result shown; [ ] = dose if it differs, or a comment. Calls follow the shape of the dose curve; as a rule, active = well fitted curve in the direction sought with a large enough effect; inconclusive = small, poorly fitted or top-dose-only effect, or another doubt; inactive = no such curve, though single readings can be large; an effect the other way counts as inactive or inconclusive. Potency is read from the fitted curve at half-maximal effect.

SMILES	BAZ2B inh	GLS inhibitor	G9a block	L3MBTL1 inh	JMJD2A Tudor inh	HP1b chromo inh
CCCCc1nnc(SCc2cc(=O)c3cc(F)ccc3[nH]2)n1C	2%	1%	8%[59 µM]	x	-18%	22%[57 µM]
COc1ccccc1OCCCOc1ccc(/C=C2\SC(=O)NC2=O)cc1OC	-30%	3%	3%[0.501 µM]	1%[2.29 µM]	-32%	8%
CCOc1ccccc1CNC(=O)c1cc2cc(S(=O)(=O)N3CCCCC3)ccc2n1C	3%	8%	-3%[59 µM]	x	-16%	22%[57 µM]
CCOc1ccc(-c2nc3c(C#N)c[nH]n3c2NC2CCCCC2)cc1	-5%	13µM*	-5%[59 µM]	x	-21%	13%
Cc1conc1NC(c1cccs1)c1ccc2cccnc2c1O (stereo unspecified)	25µM*	x	28%[2.33 µM]	u	x	x
Oc1ccccc1CC=NC1CCCCC1	x	-1%	x	x	-9%	37%
Cc1ccccc1OCC(=O)NC1=NCCS1	-29%	3%	28µM*	x	-8%	39%
O=C(NCCCn1ccnc1)C(=O)NCC(c1ccco1)N1CCN(c2ccc(F)cc2)CC1 (stereo unspecified)	x	42%	u	x	-2%[11.4 µM]	30%
Cc1ccc(NC(=O)Cn2nc(-c3ccco3)ccc2=O)cc1Cl	-28%	7%	11µM*	x	-12%	22%
COc1cccc(CN(C)C(=O)c2ccc(N3CCCC3)c([N+](=O)[O-])c2)c1	u	1%	50µM*	x	45µM*	-11%
Cn1c(C(=O)NCCCN2CCN(c3ccc(F)cc3)CC2)cc2c(=O)n(C)c3ccccc3c21	x	-9%	x	x	-12%	37%
CCN(CC)CCNC(=O)c1ccc(-n2c(-c3ccccc3)cc3c2CCCC3)cc1	-18%	-3%	-29%[59 µM]	x	-23%	9%
O=C1N(Cc2ccccc2)CC2(Br)COCOC12O (stereo unspecified)	x	-5%	x	x	3.5µM*	7.1µM*
O=C(CCN1C(=O)/C(=C/c2cccc(Br)c2)SC1=S)NNC(=O)c1cccnc1	3%	5%	-20%	1%	-9%	11%
O=C(NC1CCC(O)CC1)c1ccc(-c2ccc(Cl)cc2)o1 (stereo unspecified)	-32%	-2%	u	-8%	-26%	15%
O=C(Nc1ccccc1)c1cc([N+](=O)[O-])ccc1NCc1cccnc1	-12%	3%	u	-20%	u	-9%
COc1ccc(/C(O)=C2/C(=O)C(=O)N(CCN3CCOCC3)C2c2ccc(C)cc2)cc1 (stereo unspecified)	-20%[57.1 µM]	-7%	45µM*	0%	-22%	33%
CC1CCN(S(=O)(=O)c2ccc3nc(NCc4ccc(N(C)C)cc4)ccc3c2)CC1	35µM*	4%	10µM*	x	14µM*	u
Cc1c(O)ccc(NS(=O)(=O)c2ccccc2)c1C	-11%	0%	-50%	9%	-2%[11.4 µM]	19%
COc1ccc(NS(=O)CCCc2ccccc2)cc1 (stereo unspecified)	x	-7%	x	x	x	x
COc1ccc(OC)c(-c2nc3c(C#N)c[nH]n3c2NC2CCCCC2)c1	12%	u	2%[59 µM]	x	-16%	28%
CCN(CC)S(=O)(=O)c1cccc(NC(=O)CCNC(=O)NC23CC4CC(CC(C4)C2)C3)c1	-32%	-15%	50µM*	1%	-27%	8%
O=C(O)CCCN1C(=O)/C(=C\C(Cl)=C\c2ccccc2)SC1=S	50µM*	-2%	14µM*	x	50µM*	u
CN(C)Cc1c(O)ccc2c3c(c(=O)oc12)CCCCC3	1%	27%	-4%[12.7 µM]	x	-12%	34%
Cc1cc(C)cc(Nc2ncc3c(n2)CC(c2ccco2)CC3=O)c1 (stereo unspecified)	-31%	3%	u	-8%	89µM*	u
SMILES	BAZ2B inh	GLS inhibitor	G9a block	L3MBTL1 inh	JMJD2A Tudor inh	HP1b chromo inh
COc1ccc(/C=C/C(=O)NCCc2ccc(S(N)(=O)=O)cc2)cc1	-18%	-2%	-7%[59 µM]	4%	9%	54%
COCCn1cc(C(=O)NCc2cccs2)c2c3ccccc3n(C)c2c1=O	6%	-17%	50µM*	5%	-14%	12%
Cc1ccc(NC(=O)c2ccc(CNS(=O)(=O)c3ccc4c(c3)C(C)(C)C(=O)N4C)cc2)cc1F	-2%	7%	2%[59 µM]	x	17%	38%
CCOC(=O)c1nc2sc3c(c2c(=O)[nH]1)CCCC3	10%	-1%	27%[59 µM]	-4%	-10%	42%
CC1(C)C=Cc2c(ccc3c2OC[C@H](c2ccc(O)cc2O)C3)O1	50µM*	19%	4%[2.33 µM]	-14%	50µM*	-20%
C=C1CN(C(C(=O)OC)C(C)C)S(=O)(=O)c2ccc(F)cc21 (stereo unspecified)	x	x	x	x	-3%	43%
CCCCN(C)C(=O)Cn1c(SCC(=O)Nc2ccc(C)c(C)c2)nc2ccccc21	-19%	2%	15%[59 µM]	x	-25%	25%
COCCN(C(=O)CSc1nc(-c2ccccc2)cn1N)c1c(N)n(Cc2ccccc2)c(=O)[nH]c1=O	-2%	13%	8.9µM*	-11%	-24%	33%
Cc1ccn2c(Nc3c(C)cccc3C)c(-c3ccsc3)nc2c1	-36%	-8%	10µM*	x	u	-20%
Cc1ccc(C)c(NC(=O)C2CCN(S(=O)(=O)c3c(C)noc3/C=C/c3cccs3)CC2)c1	x	-13%	u	x	-6%	23%
O=C(CCCc1c[nH]c2ccccc12)Nc1ncccc1O	56µM*	17%	6%	x	-28%	14%

High-throughput results from PubChem.
